Common to all, as to experiment: PBM binding z-score (relative to random genomic background probes); higher = stronger binding; sequences stand for … in GC…GCGATTGACAGCGTAGAATGAAGG
Assay [1] deals with FXR:RXRa (NR concentration 270 nM, RXRa partner concentration 90 nM). The gist of the method: (§1)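 Binding buffer was PBS pH 7.4 with 2% milk, 0.02% Triton X-100, 1 mM DTT, 0.2 mg/mL BSA and 0.4 mg/ml salmon testes DNA. In it, ligand-free nuclear receptor dimers were incubated 1 h on custom Agilent 4×180K protein-binding microarrays carrying double-stranded probes. Antibodies against each partner (one per run) detected binding, and z-scores were calculated against random background probes after regression normalization of scanned fluorescence.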

The subject of assay [2] is LXRa:RXRa (NR concentration 270 nM, RXRa partner concentration 90 nM). The gist of the method:
as §1

Assay [3] has as its system LXRa homodimer (NR concentration 270 nM). In outline:
as §1

Assay [4] deals with LXRb:RXRa (NR concentration 270 nM, RXRa partner concentration 90 nM). In outline: as §1
The subject of assay [5] is LXRb homodimer (NR concentration 270 nM). The gist of the method: as §1
Assay [6] deals with PPARa:RXRa (NR concentration 270 nM, RXRa partner concentration 90 nM). The gist of the method: as §1
The test system of assay [7] is PPARg:RXRa (NR concentration 180 nM, RXRa partner concentration 90 nM). The gist of the method:
as §1

Assay [8] deals with PPARg:RXRa 270nM:90nM, anti-RXR (NR concentration 270 nM, RXRa partner concentration 90 nM). In outline:
as §1

For assay [9], the system named is PPARg:RXRa 30nM:10nM, anti-RXR (NR concentration 30 nM, RXRa partner concentration 10 nM). The gist of the method:
as §1

Assay [10] concerns PPARg:RXRa 90nM:30nM, anti-RXR (NR concentration 90 nM, RXRa partner concentration 30 nM). The gist of the method: as §1
For assay [11], the system named is PPARg:RXRa DBDmut IVT, anti-RXR (DBD mutation: RXRa K156A/R161A, NR concentration 270 nM, RXRa partner concentration 90 nM). In outline:
as §1

The subject of assay [12] is PPARg:RXRa IVT, anti-PPARg (NR concentration 270 nM, RXRa partner concentration 90 nM). In outline:
as §1

Assay [13] deals with PPARg DBDmut:RXRa IVT, anti-PPARg (DBD mutation: PPARg1 K132A/R137A, NR concentration 270 nM, RXRa partner concentration 90 nM). In outline:
as §1

Assay [14] has as its system PPARg DBDmut IVT, anti-PPARg (DBD mutation: PPARg1 K132A/R137A, NR concentration 270 nM). In outline:
as §1

Assay [15] relates to PPARg homodimer (NR concentration 180 nM). In outline:
as §1

Assay [16] concerns PXR:RXRa (NR concentration 270 nM, RXRa partner concentration 90 nM). In outline: as §1
The subject of assay [17] is PXR homodimer (NR concentration 270 nM). The gist of the method: as §1
The subject of assay [18] is RARa:RXR (NR concentration 270 nM, RXRa partner concentration 90 nM). In outline:
as §1

Assay [19] concerns RARa homodimer (NR concentration 270 nM). In outline:
as §1

Assay [20] concerns RARb:RXRa (NR concentration 270 nM, RXRa partner concentration 90 nM). In outline: as §1

For ATCTCTAGGTACAGTTCAGTGAAAGATCGATAGA, the PBM binding z-score worked out at 0.629 in assay [1]; 0.639 in assay [2]; 0.57 in assay [3]; 0.6 in assay [4]; 1.26 in assay [5]; 0.51 in assay [6]. Moreover, the PBM binding z-score is 0.382 in assay [7]; 0.647 in assay [8]; 0.518 in [9]; 0.644 in assay [10]; 0.631 in assay [11]; 0.726 in [12]. Further, the PBM binding z-score in assay [13] was determined as 1.18; in assay [14] it was 1.5; in assay [15], 0.523; in [16], 0.814; in [17], 0.988; in [18] it was 0.458. The PBM binding z-score in assay [19] turned out to be 1.24; in assay [20] it was 0.918.
For GGAACGAGGGCATTCGAGTTGATAGCGTGGCGAT, the PBM binding z-score in [1] was 1.41; in [2], 1.5; in [3], -0.572; in assay [4], -0.00424; in assay [5] it was -0.698; in [6] it was 1.35. Besides, the PBM binding z-score in assay [7] is 0.634; in assay [8] it was 0.67; in [9], -0.488; in assay [10], 0.214; in assay [11], 3.44; in assay [12], 2.02. Also, the PBM binding z-score in [13] is -0.574; in [14], -0.961; in assay [15], 0.0421; in assay [16], 3.71; in assay [17], 1.79; in [18], 0.221. Besides, the PBM binding z-score was -0.388 in [19] and 1.85 in [20].
Regarding ACTAGCAGACCAAGGGTCACTCAAGATTAGTCCG, the PBM binding z-score in [1] was 2.1; in [2] it was 2.89; in assay [3] it was 0.341; in [4] it was 2.8; in [5] it was -0.191; in assay [6] it was 3.74. The PBM binding z-score in assay [7] stood at 4.94; in assay [8] it was 5.53; in [9], 3.15; in assay [10], 5.96; in assay [11], 0.108; in [12] it was 1.84. For the same sequence, the PBM binding z-score in assay [13] was 0.151; in assay [14], -0.38; in assay [15] it was 1.55; in [16] it was 2.8; in assay [17], -0.1; in assay [18], 3.46. In addition, the PBM binding z-score in assay [19] is 1.31; in assay [20], 3.28.
Turning to TCTTGTAGATCAAAGGTAAAGAAAGCCGAAGCCT, the PBM binding z-score in [1] is 0.667; in assay [2], 0.672; in assay [3] it was -0.3; in assay [4] it was 0.446; in assay [5], -0.436; in assay [6], 3.14. Further, the PBM binding z-score in assay [7] was found to be 5.41; in assay [8], 6.12; in [9], 6.21; in assay [10], 6.93; in assay [11] it was 2.51; in [12], 2.4. Also, the PBM binding z-score in assay [13] is 0.0443; in assay [14], -0.451; in assay [15], 0.519; in assay [16] it was 0.378; in assay [17], 0.111; in assay [18], 0.715. In addition, the figures for the PBM binding z-score in assay [19] and in assay [20] were -0.116 and 0.397, respectively.
On to CATCGGAGGACAGAAGGTCAGAGCTGTCCGCTTT, for which the PBM binding z-score was 1.15 in assay [1]; 1.44 in [2]; 0.265 in [3]; 0.77 in assay [4]; -0.44 in [5]; 1.8 in [6]. The PBM binding z-score is 0.369 in [7]; 1.27 in assay [8]; -0.542 in assay [9]; 0.627 in assay [10]; -0.292 in [11]; 0.418 in assay [12]. The PBM binding z-score is -0.481 in assay [13]; -1.29 in assay [14]; 0.568 in assay [15]; 1.12 in assay [16]; -0.438 in assay [17]; 1.86 in [18]. The PBM binding z-score in assay [19] was -0.23; in assay [20], 2.86.
Regarding TCTCGGAGGACACGAAAGGTCAGAGATCGACATC, the PBM binding z-score in assay [1] was 3.24; in assay [2], 3.71; in assay [3], 2.64; in assay [4] it was 3.32; in assay [5], 0.0145; in assay [6], 3.65. Further, the PBM binding z-score in [7] turned out to be 1.5; in assay [8], 2.75; in [9] it was 2.97; in assay [10] it was 2.88; in assay [11], 1.64; in assay [12], 1.91. Further, the PBM binding z-score in [13] was determined as 0.484; in assay [14], 0.156; in [15], 2.63; in assay [16], 3.95; in [17], 0.205; in assay [18], 4.31. For the same sequence, the figures for the PBM binding z-score in assay [19] and in assay [20] were 0.638 and 4.4, respectively.

These data come from the supplement of paper PMC6555819.
